In PubChem BioAssay (NCATS):
“And” between values parts separate entries of the source, which are not always exact repeats. Identical values can stand only once. Records with an inconclusive call do not appear. The source made the active and inactive calls. Unless noted, calls come from the whole dose curve; as a rule, active = well fitted curve in the direction sought with a large enough effect; inconclusive = small, poorly fitted or top-dose-only effect, or another doubt; inactive = no such curve, though single readings can be large; an effect the other way counts as inactive or inconclusive.

Tests used:
[1] = molecular target: Protein phosphatase 1D (Homo sapiens) (UniProt O15297); assay: RapidFire Mass Spectrometry qHTS Assay for Modulators of WT P53-Induced Phosphatase 1 (WIP1) (AID 1347424);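 note: amount of dephosphorylated VEPPL-S-QETFS peptide product formed by WIP1; series mostly up to about 63 µM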
Procedure, shortened: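 10 nM WIP1 + cpd, 1 h RT; + 2 uM VEPPL-pS-QETFS, 5 min RT; stop 0.5% formic acid; labelled product standard 1 uM; RapidFire MS. Buffer 50 mM Tris pH 7.5, 30 mM MgCl2, 1 mM TCEP.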

[2] = molecular target: Protein phosphatase 1D (Homo sapiens) (UniProt O15297); assay: Rhodamine-PBP qHTS Assay for Modulators of WT P53-Induced Phosphatase 1 (WIP1) (AID 1347425)
Procedure, shortened: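 The read-out is the change in Rhodamine-PBP fluorescence (f1 - f0, ex 525/em 598 nm) as Pi is released, read each minute for 11 min. Final reaction: 5 nM WIP1, 10 uM phosphopeptide VEPPL-pS-QETFS, 10 uM Rh-PBP, 50 mM Tris-HCl pH 7.5, 30 mM MgCl2. Compound was preincubated with enzyme for 1 hour at room temperature.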

[3] = Primary qHTS for inhibitors of La Crosse Virus (LACV) - induced cell death in SH-SY5Y cells (AID 1508616);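 note: top concentration of the series differs between compounds; higher means more rescue of cells from virus-induced death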
Procedure, shortened: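 Readout was luminescence from ATPLite 1step added after a 6-day LACV infection (0.01 MOI) of SH-SY5Y cells that had received pin-transferred compound 24 hr after seeding.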

[4] = Primary qHTS for small molecule stabilizers of the endoplasmic reticulum resident proteome: Secreted ER Calcium Modulated Protein (SERCaMP) assay (AID 1508630)
Procedure, shortened: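 GLuc-SERCaMP-expressing SH-SY5Y cells, pretreated 16 h with compound, are challenged with thapsigargin to empty ER calcium stores; after 4 h, coelenterazine is added directly to the medium and luminescence is imaged.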

[5] = A High-Content qHTS Against Drug Library for the Identification of Small Molecules that Inhibit DYT1 Early Onset Primary Dystonia-Associated Cell Pathology (AID 1645839; calls by dose curve; note: potency is the fitted concentration of half-maximal effect)
Procedure, shortened: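 In this high-content image screen, delE TorsinA mislocalization in inducible Flp-In 293 cells is scored as %pathology, with cell count serving as the counterscreen. Compound exposure lasts 48 h under tetracycline induction in reduced-serum medium.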

[6] = molecular target: Cytochrome P450 2D6 (Homo sapiens) (UniProt P10635); assay: Cytochrome P450 family 2 subfamily D member 6 (CYP2D6) small molecule antagonists: luciferase biochemical (cell-free) qHTS assay (AID 1645840; active = well fitted curve in the direction sought with a large enough effect in the repeat runs; an effect the other way counts as inactive or inconclusive; note: nearly all actives have a fitted effect of over 55% in size; note: potency is the fitted concentration of half-maximal effect)
Procedure, shortened: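 P450-Glo luminescent screen: recombinant CYP2D6 enzyme–proluciferin substrate mix preincubated with compound 10 min at room temperature, then NADPH regeneration added for 1 h at room temperature. Detection reagent added for 20 min; luciferin light read as relative luminescence units.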

[7] = molecular target: Cytochrome P450 2C9 (Homo sapiens) (UniProt P11712); assay: Cytochrome P450 family 2 subfamily C member 9 (CYP2C9) small molecule antagonists: luciferase biochemical (cell-free) qHTS assay (AID 1645842; active = well fitted curve in the direction sought with a large enough effect in the repeat runs; an effect the other way counts as inactive or inconclusive; note: nearly all actives have a fitted effect of over 55% in size; note: potency is the fitted concentration of half-maximal effect)
Procedure, shortened: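 Luminescence, after 20 min with luciferin detection reagent, reflected CYP2C9 turnover during a 1 h NADPH-driven reaction at 37C. Enzyme-substrate mix contained 0.4% bovine serum albumin and was preincubated with compound 10 min at room temperature.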

[8] = Primary qHTS for inhibitors of nuclear receptor binding SET domain protein 2 (NSD2) in an isogenic RCH-ACV NSD2 p.E1099K mutant (9B) (AID 1645876); note: nearly all actives have a fitted effect of over 70% in size; note: potency is the fitted concentration of half-maximal effect
[9] = Primary qHTS for inhibitors of nuclear receptor binding SET domain protein 2 (NSD2) in an RCH-ACV wild type WT cells (2C) (AID 1645877); note: nearly all actives have a fitted effect of over 70% in size; note: potency is the fitted concentration of half-maximal effect
[10] = molecular target: Calcium and integrin-binding protein 1 (Homo sapiens) (UniProt Q99828); assay: Primary qHTS for Identification of Calcium Integrin Binding Protein 1 (CIB1) Competitor (AID 1508620);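 note: GST tagged CIB1 binding a fluorescein labelled alphaIIb integrin peptide tracer; top concentration of the series differs between compounds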
Procedure, shortened: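 CIB1-GST (1 uM final) and compound incubated 15 min at room temperature before adding FITC-alphaIIb peptide tracer (100 nM final). Competition for binding read by fluorescence polarization (ex 480, em 540) after another 15 min at room temperature.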

[11] = molecular target: Rap guanine nucleotide exchange factor 3 (Homo sapiens) (UniProt O95398); assay: Confirmatory qHTS for antagonist of cAMP-regulated guanine nucleotide exchange factor 3 (EPAC1) (AID 1645880); note: nearly all actives have a fitted effect of over 55% in size
Procedure, shortened: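 Nucleotide exchange uses 100 nM EPAC1, 250 nM RAP1B-BODIPY-GDP and 50 uM GDP, with compounds in a concentration-titration series. After 5 min at room temperature, fluorescence (480 nm ex/540 nm em) is read every 5 min for 30 min. Data are normalized to control ATA and DMSO.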

Measured: Potency

Cytochrome P450 2C9 (Homo sapiens), sequence (P11712 whole entry, looked up): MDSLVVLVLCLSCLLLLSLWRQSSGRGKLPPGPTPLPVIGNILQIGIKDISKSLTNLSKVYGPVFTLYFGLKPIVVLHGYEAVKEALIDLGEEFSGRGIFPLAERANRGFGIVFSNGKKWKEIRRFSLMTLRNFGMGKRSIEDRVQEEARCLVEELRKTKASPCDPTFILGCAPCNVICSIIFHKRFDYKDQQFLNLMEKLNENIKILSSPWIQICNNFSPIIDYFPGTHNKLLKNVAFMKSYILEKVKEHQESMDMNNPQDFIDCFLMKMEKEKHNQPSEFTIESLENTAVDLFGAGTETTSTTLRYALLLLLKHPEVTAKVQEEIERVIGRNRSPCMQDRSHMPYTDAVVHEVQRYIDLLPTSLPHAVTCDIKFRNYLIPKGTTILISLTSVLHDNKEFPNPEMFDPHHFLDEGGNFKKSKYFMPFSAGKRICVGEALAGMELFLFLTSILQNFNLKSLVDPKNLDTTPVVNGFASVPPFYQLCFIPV
Calcium and integrin-binding protein 1 (Homo sapiens), sequence (Q99828 whole entry, looked up): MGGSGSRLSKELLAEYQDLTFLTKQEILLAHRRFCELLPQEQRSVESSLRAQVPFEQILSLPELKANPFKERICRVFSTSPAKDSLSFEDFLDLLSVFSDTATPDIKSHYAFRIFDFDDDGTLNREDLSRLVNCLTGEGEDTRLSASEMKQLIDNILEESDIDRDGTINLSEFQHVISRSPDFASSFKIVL
Cytochrome P450 2D6 (Homo sapiens), sequence (P10635 whole entry, looked up): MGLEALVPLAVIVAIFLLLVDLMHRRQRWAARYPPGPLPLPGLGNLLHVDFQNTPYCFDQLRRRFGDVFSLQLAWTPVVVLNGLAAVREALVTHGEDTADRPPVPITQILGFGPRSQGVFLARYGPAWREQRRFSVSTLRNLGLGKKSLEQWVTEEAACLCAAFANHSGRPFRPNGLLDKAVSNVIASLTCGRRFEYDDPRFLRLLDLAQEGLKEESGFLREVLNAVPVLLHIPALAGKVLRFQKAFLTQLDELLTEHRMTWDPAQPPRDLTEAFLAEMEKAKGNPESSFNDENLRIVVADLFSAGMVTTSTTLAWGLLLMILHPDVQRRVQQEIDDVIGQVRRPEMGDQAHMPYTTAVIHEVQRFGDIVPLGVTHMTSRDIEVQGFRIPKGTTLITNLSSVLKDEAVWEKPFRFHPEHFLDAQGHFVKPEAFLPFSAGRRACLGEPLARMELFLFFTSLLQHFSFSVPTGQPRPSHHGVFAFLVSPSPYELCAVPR
Rap guanine nucleotide exchange factor 3 (Homo sapiens), sequence (O95398 whole entry, looked up): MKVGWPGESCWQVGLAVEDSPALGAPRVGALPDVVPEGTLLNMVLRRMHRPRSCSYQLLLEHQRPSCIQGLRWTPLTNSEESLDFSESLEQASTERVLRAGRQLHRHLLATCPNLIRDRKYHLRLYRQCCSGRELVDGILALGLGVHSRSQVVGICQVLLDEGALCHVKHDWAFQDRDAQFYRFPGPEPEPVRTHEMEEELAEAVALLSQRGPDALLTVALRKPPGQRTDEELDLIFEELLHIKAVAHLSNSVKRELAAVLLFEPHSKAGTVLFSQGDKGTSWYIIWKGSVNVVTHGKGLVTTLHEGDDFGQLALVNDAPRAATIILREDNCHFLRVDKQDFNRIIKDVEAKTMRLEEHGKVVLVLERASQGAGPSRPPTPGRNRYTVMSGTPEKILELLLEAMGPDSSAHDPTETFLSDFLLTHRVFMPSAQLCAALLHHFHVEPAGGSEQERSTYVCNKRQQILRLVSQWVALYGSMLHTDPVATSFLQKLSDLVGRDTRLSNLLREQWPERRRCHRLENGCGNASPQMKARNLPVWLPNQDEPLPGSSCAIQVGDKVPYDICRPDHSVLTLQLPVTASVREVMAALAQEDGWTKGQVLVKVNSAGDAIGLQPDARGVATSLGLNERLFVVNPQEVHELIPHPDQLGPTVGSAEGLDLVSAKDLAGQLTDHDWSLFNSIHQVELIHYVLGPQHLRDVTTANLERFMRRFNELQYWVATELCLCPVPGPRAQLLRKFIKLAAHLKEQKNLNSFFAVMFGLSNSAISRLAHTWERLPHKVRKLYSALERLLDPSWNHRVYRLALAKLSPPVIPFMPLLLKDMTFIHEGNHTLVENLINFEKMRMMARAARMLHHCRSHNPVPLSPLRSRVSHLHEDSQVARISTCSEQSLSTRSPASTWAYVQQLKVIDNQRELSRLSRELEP
Protein phosphatase 1D (Homo sapiens), sequence (O15297 whole entry, looked up): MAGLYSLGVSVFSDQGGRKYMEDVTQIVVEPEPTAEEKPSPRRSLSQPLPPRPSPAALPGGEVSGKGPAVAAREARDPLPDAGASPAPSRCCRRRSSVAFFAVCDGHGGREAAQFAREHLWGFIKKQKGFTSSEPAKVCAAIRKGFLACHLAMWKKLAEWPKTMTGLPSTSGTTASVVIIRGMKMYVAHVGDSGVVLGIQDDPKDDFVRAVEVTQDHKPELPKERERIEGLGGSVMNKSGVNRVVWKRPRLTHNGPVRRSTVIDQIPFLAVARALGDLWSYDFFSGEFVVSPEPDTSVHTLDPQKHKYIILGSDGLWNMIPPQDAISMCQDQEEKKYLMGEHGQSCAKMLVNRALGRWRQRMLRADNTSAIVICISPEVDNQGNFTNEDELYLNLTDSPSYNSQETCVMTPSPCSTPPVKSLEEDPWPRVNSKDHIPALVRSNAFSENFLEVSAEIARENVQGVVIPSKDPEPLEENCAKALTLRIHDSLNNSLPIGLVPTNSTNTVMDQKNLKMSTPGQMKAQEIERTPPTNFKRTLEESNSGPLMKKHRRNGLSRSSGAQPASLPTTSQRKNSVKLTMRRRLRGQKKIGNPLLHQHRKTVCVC

CC(=O)NCCCCCC(=O)O
inactive: [1] | [2] | [3] | [4] | [5] | [6] | [7] | [8] | [9]

C[C@H]1[C@H]2CC[C@H]3[C@@H]4CC=C5C[C@@H](N(C)C)CC[C@]5(C)[C@H]4CC[C@]23CN1C
inactive: [1] | [2] | [3] | [4] | [5] | [7]

O=C(O)CCc1nc2ccccc2[nH]1
inactive: [1] | [2] | [3] | [4] | [5] | [6] | [7] | [8] | [9]

CC(=O)O[C@]1(C(C)=O)CC[C@H]2[C@@H]3C=C(C)C4=CC(=O)CC[C@]4(C)[C@H]3CC[C@@]21C
inactive: [1] | [2] | [3] | [4] | [5] | [6] | [8] | [9]
active: [7] 12.3 µM

CC(C)n1c(/C=C/[C@@H](O)C[C@@H](O)CC(=O)O)c(-c2ccc(F)cc2)c2ccccc21
inactive: [1] | [2] | [3] | [5] | [6]

CC(=O)Nc1ccc(OCC(O)CNC(C)C)cc1 (configuration not stated)
inactive: [1] | [2] | [3] | [4] | [5] | [6] | [7] | [8] | [9]

C[C@H]1O[C@@H](O[C@H]2CC[C@@]3(C)[C@H](CC[C@@H]4[C@@H]3C[C@@H](O)[C@]3(C)[C@@H](C5=CC(=O)OC5)CC[C@]43O)C2)C[C@H](O)[C@@H]1O[C@H]1C[C@H](O)[C@H](O[C@H]2C[C@H](O)[C@H](O[C@@H]3O[C@H](CO)[C@@H](O)[C@H](O)[C@H]3O)[C@@H](C)O2)[C@@H](C)O1
active: [8] 0.0668 µM | [9] 0.0944 µM
inactive: [1] | [2] | [10] | [4] | [6] | [7]

Nc1nc(N)c(-c2ccccc2)s1
inactive: [1] | [2] | [3] | [4] | [5] | [7] | [8] | [9]

COc1ccc(C(=O)c2ccccc2O)c(O)c1
inactive: [1] | [2] | [3] | [4] | [5] | [8] | [9]

CC(=O)Nc1ccc(S(=O)(=O)Nc2ccc([N+](=O)[O-])cc2)cc1
inactive: [1] | [2] | [3] | [4] | [5] | [6] | [8] | [9]
active: [7] 13.8 µM

CCCN(CCc1cccs1)[C@H]1CCc2c(O)cccc2C1
inactive: [1] | [2] | [3] | [4] | [5] | [7]

OC1C(O)C(O)C(O)C(O)C1O (configuration not stated)
inactive: [1] | [2] | [3] | [4] | [5] | [6] | [7] | [8] | [9]

CCCCCCCCCCCCCC[N+](C)(C)Cc1ccccc1
inactive: [1] | [2] | [3] | [4]
active: [6] 347 nM | [8] 0.335 µM | [9] 0.237 µM

CNCCCCOc1ccccc1Cc1ccccc1
inactive: [1] | [3] | [10] | [4] | [7]
active: [6] 692 nM

CCCCNc1ccc(C(=O)OCCOCCOCCOCCOCCOCCOCCOCCOCCOC)cc1
active: [7] 6.92 µM
inactive: [1] | [3] | [10] | [5] | [6]

Cc1c(-c2ccccc2)oc2c(C(=O)OCCN3CCCCC3)cccc2c1=O
inactive: [1] | [3] | [10] | [4] | [5] | [7] | [8] | [9]

O=C1C(CCS(=O)c2ccccc2)C(=O)N(c2ccccc2)N1c1ccccc1 (configuration not stated)
active: [7] 3.09 µM
inactive: [1] | [3] | [10] | [4] | [5] | [6]

CCN(CC)CCOc1ccccc1C(=O)CCc1ccccc1
active: [6] 110 nM
inactive: [1] | [3] | [10] | [4] | [7] | [8]

CN1CCN(CCC(=O)N2c3ccccc3Sc3ccc(C(F)(F)F)cc32)CC1
active: [5] 3.16 µM | [6] 34.7 nM | [8] 15 µM | [9] 23.7 µM
inactive: [1] | [2] | [7]

Cc1ccc(O)c([C@H](CCN(C(C)C)C(C)C)c2ccccc2)c1
active: [6] 2.45 µM and 2.13 µM | [8] 21.1 µM
inactive: [1] | [2] | [10] | [7]

CCN(CC)CCOc1ccc2c(c1)C(=O)c1cc(OCCN(CC)CC)ccc1-2
inactive: [1] | [2] | [10] | [4] | [6] | [7]
active: [8] 9.44 µM | [9] 9.44 µM

COc1cc(C(=O)NCc2ccc(OCCN(C)C)cc2)cc(OC)c1OC
inactive: [1] | [3] | [10] | [4] | [5] | [6] | [7] | [8] | [9]

CCN(CC)CCNC(=O)c1cc(Br)c(N)cc1OC
inactive: [1] | [3] | [10] | [4] | [5] | [7] | [8] | [9]
active: [6] 6920 nM

COc1ccc(C(Cl)=C(c2ccc(OC)cc2)c2ccc(OC)cc2)cc1
inactive: [1] | [3] | [10] | [4] | [5] | [8] | [9] | [11]
